Rows were chosen to be rich in hits. Some 11% of all compounds tested hit in one or more screens of this group.
IL1B secr inh = blocks inflammasome-driven IL-1 beta release; THP-1 LPS/ATP IL-1B secretion, AlphaLISA, 16 h; stronger effect = lower value; activity change, % at 57.5 µM; actives 4.7% (n = 360,000); AID 743279; in the data active means activity change below about -50%; inconclusive means mostly about -30% to -49%; further: on the % scale 0 is the no-effect control and ±100 the full control effect
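THP-1 cells pretreated 1 hr with compounds (up to 57.5 uM final), then stimulated with LPS (250 ng/mL final) plus ATP (1.25 mM final); secreted IL-1B measured by AlphaLISA after 16 hr, decreased signal indicating inhibition.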
VP16 counter = counter-screen for ROR gamma inhibitors: Gal4-VP16 reporter | Potency, µM (doses to about 53.6 µM), inactives show top-dose activity, negative = inhibition, actives largely listed as inhibitors | Drosophila S2 Gal4-VP16 UAS-luciferase, luminescence, 20 h | actives 3.5% (n = 310,000);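 further: Gal4-VP16 expression switched on by copper sulfate through the metallothionein promoter; potency means the concentration at half of the fitted maximal effect; on the % scale 0 is the no-effect control and ±100 the full control effect; nearly all actives have a fitted effect of over 50% in size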
SW480 rerep = inducers of DNA re-replication in SW480 colon cancer cells; SW480 DNA re-replication, Hoechst DNA content imaging, 48 h; Potency, µM (doses to about 46.1 µM), for the others: at the top dose re-replication activation, usual class: activators; actives 1.8% (n = 340,000); AID 624297; further: potency means the concentration at half of the fitted maximal effect; % of control where 0% means no effect; nearly all actives have a fitted effect of over 55% in size
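Per well, 250 cells were exposed to pinned compound for 48 hr. Nuclear DNA was visualised with Hoechst (40 min, 37 C) and total object intensity recorded by fluorescence scanning.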
RORg inh = ROR gamma (mouse) transcription inhibition; actives 5.4% (n = 310,000); Potency, µM (series often up to 53.6 µM), for the others: top-dose activity change, negative = inhibition, most hits filed as inhibitors; AID 2551; Drosophila S2 Gal4-RORgamma UAS-luciferase reporter, 20 h; P51450; further: potency means the concentration at half of the fitted maximal effect; on the % scale 0 is the no-effect control and ±100 the full control effect; nearly all actives have a fitted effect of over 60% in size
Target sequence (P51450 whole entry, looked up, the tested form may be a part): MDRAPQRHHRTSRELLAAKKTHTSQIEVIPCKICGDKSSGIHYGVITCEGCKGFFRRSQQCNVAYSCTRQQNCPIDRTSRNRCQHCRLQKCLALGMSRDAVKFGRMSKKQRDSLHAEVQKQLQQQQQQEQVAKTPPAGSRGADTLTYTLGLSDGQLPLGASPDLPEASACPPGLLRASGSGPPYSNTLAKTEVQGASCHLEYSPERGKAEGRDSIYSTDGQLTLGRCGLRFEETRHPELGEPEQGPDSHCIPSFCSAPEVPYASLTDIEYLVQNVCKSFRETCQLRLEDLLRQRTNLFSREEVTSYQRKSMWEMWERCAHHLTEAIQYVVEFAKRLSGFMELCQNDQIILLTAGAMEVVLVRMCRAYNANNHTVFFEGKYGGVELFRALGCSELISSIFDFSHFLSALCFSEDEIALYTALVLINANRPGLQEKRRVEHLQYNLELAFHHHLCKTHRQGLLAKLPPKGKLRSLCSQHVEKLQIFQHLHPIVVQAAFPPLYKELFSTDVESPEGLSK
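Luminescence from a UAS-regulated Photinus luciferase reporter in stably transfected Drosophila Schneider cells is measured; decreased signal marks ROR gamma inhibition. Fusion expression is induced by 700 uM copper sulfate for 20 hr.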
MCF10A rerep = induces DNA re-replication in MCF 10a normal breast cells; actives 2.9% (n = 350,000); MCF 10A DNA re-replication, Hoechst nuclear intensity, 48 h; Potency, µM (series often up to 46.1 µM), without a hit: at the highest dose activity, positive = re-replication, actives largely listed as activators; AID 624296; further: potency means the concentration at half of the fitted maximal effect; % of control where 0% means no effect; nearly all actives have a fitted effect of over 50% in size
An asterisk follows results filed as active; ? = inconclusive; . = no result shown; [ ] = remark or other dose. Unless noted, the call rests on the fitted dose curve; in most records, active means well fitted curve in the direction sought with a large enough effect; inconclusive means small, poorly fitted or top-dose-only effect, or another doubt; inactive means no such curve, though single readings can be large; an effect the other way counts as inactive or inconclusive.

SMILES	IL1B secr inh	VP16 counter	SW480 rerep	RORg inh	MCF10A rerep
Cc1nc2c(OCc3ccc(C#N)cc3)cccn2c1N(C)C(=O)CCC1CCCC1	-55.3*	.	.	.	.
C/C1=C\CCC2C(/C=C(\C)CC1)OC(=O)C2CN1CCCCC1 (configuration not stated)	.	8.1%	20.6µM*	10.7%	?
CC(Sc1nnc(-c2ccncc2)n1-c1ccc(F)cc1)C(=O)NC1CC1 (configuration not stated)	31.2	.	6.9%	.	-17.8%
CCOc1cc2[nH]c(=S)n(CCCOC)c(=O)c2cc1OCC	4.4	?	-0.4%	11.2µM*	?
Cc1sc(NC(=O)c2ccco2)c(C(c2cccnc2)N2CCC(C)CC2)c1C (configuration not stated)	-54.8*	-6.3%	3.2%	-24.4%	?
CO/N=C/C(=N\Nc1ccc(C)cc1)C(=O)c1ccc(OC)cc1	-10.5	-5.6%	?	-10.9%	2.59µM*
COc1ccc(/C=C(\C#N)C(=O)NC(C)c2ccccc2)cc1O (configuration not stated)	-86.7*	-1.8%	-4.5%	13.4%	6.6%
Cc1cccc(OCc2n[nH]c(=S)n2C2CCCCC2)c1	20.8	1.26µM*	-5.9%	0.794µM*	-12.9%
O=C(N/N=C/c1cc2c3c(c1O)CCCN3CCC2)c1ccccc1O	220.6	20µM*	9.2µM*	?	13µM*
Cc1ccnn1CC(=O)N/N=C/c1cn[nH]c1-c1ccc(F)cc1	1.4	?	-3.9%	14.1µM*	-3.1%
FC(F)(F)c1ccc(NC(=S)NC2CCCCC2)cc1	-99.7*	?	-4.5%	4.47µM*	7.6%
NC(Cc1ccccc1)c1csc(Nc2ccc(C(F)(F)F)cn2)n1 (configuration not stated)	-53.4*	.	.	.	.
CC(=O)[C@@H]1[C@@H]2C(=O)N(Cc3ccccc3)C(=O)[C@@H]2C2c3ccccc3C=CN21 (some centres not stated)	11.8	-2.4%	4.1%	-26.7%	5.8µM*
COc1cccc(/C=N/NC(=O)CSc2nnc(C)n2-c2ccccc2)c1O	94.3	20µM*	?	7.08µM*	?
CCCCCCOc1ccc(C(=O)O)cc1C#N	0.0	-7.8%	-0.5%	25.5%	18.4µM*
O=C1c2ccc(-c3ccc(Cl)c(C(F)(F)F)c3)cc2S(=O)(=O)c2cccc(C(=O)N3CCN(c4ccc(Cl)cn4)CC3)c21	-15.0	.	0.9%	.	1.4%
Cc1cc(C(=O)CSc2nnnn2-c2ccccc2)c(C)n1-c1ccc2c(c1)OCO2	9.2	11.2µM*	?	-34.5%	?
CCN(CC)c1cccc(O)c1	.	-2.3%	.	10.7%	.
COc1ccc(CCC(=O)NNC(=O)c2cc(Cl)ccc2OC)cc1	4.1	-0.9%	-1.1%	-2.7%	4.6%
CCOC(=O)N1CCC(n2c(=S)[nH]c3cc(OCC)c(OCC)cc3c2=O)CC1	19.1	-7.9%	7.0%	5.3%	?
Cc1ccc(OCC(=O)N2CC(C)CC(C)C2)c([N+](=O)[O-])n1 (configuration not stated)	-4.8	.	-5.4%	.	-1.9%
N=c1c(C(=O)NCc2ccc(F)cc2)cc2c(=O)n3ccccc3nc2n1Cc1ccco1	-26.4	?	?	21.5%	6.51µM*
COc1cc(NC(=O)c2ccccc2Cl)c(OC)cc1NC(=O)CN1CCOCC1	-73.6*	-8.7%	-8.5%	42.3%	4.3%
O=C(Nc1ccc(S(=O)(=O)N2CCOCC2)cc1)c1ccc(CN2CCc3ccccc3C2)cc1	?	2.24µM*	4.9%[9.22 µM]	8.91µM*	?
Cc1ccc(/C=N/NC(=O)c2cc3c(ccc4ccccc43)o2)o1	-61.4*	.	?	.	?
SMILES	IL1B secr inh	VP16 counter	SW480 rerep	RORg inh	MCF10A rerep
COc1cc(CN(C)Cc2cc(=O)oc3cc(C)c(Cl)cc23)ccc1OC(F)F	-6.6	-10.9%	-0.6%	?	?
O=c1oc(/C=C/c2ccc([N+](=O)[O-])s2)nc2ccccc12	-62.4*	.	6.5%	.	?
CCc1nc2ccccc2nc1N1CCN(S(=O)(=O)c2ccccc2)CC1	-90.1*	-25.1%	0.4%	?	20.2%
COCCN1C(=O)c2ccc(C(=O)Nc3nccs3)cc2C1=O	-2.9	-4.3%	1.16µM*	-32.5%	?
CNC(=S)Nc1ccc(Nc2ccccc2)cc1	-2.6	-1.5%	1.7%	11.2µM*	-5.1%
Cc1ccc2nc(-c3ccc(NC(=O)CSc4nc(N)cc(=O)[nH]4)cc3)sc2c1	0.0	-9.3%	3.66µM*	-21.8%	10.3%
Cc1ccccc1Cn1c(=N)n(CC(O)c2ccco2)c2ccccc21 (configuration not stated)	-77.1*	-6.4%	10.0%	1.5%	26.3%
C=CCn1c(-c2cccc([N+](=O)[O-])c2)n[nH]c1=S	0.0	8.91µM*	15.0%	2.24µM*	?
CC1CCCCN1C(=S)NC(=O)c1ccco1 (configuration not stated)	17.8	.	-4.8%	.	10.1%
CCCCCC1=C2CNC(C)(C(=O)OC)C=C2C(C)C1=O (configuration not stated)	.	2.1%	.	16.4%	.
COc1ccc(C(=O)CC(=O)c2c(O)cc(OC)cc2OC)cc1	.	-3.2%[10 µM]	.	-8.6%[10 µM]	.
O=C(CN1C(=O)c2ccccc2S1(=O)=O)c1cccc(Br)c1	4.0	-17.5%	-4.1%	?	0.7%
O=C(NC(=S)Nc1ccc(F)c([N+](=O)[O-])c1)c1ccccc1F	0.0	-1.2%	?	?	?
Cc1ccnn1-c1ccc(C(=O)NCc2ccccc2CN2CCOCC2)cc1	-16.9	.	-8.7%	.	3.2%
COc1cccc(/C=N/NC(=O)CNC(=O)c2ccc3c(c2)OCCO3)c1O	48.3	4.47µM*	?	0.631µM*	?
COCCn1c(SCC(=O)N(C)C2CCS(=O)(=O)C2)nc2ccccc2c1=O (configuration not stated)	10.2	-9.1%[10 µM]	-13.9%	2.0%	-6.8%
COc1cc(C(=O)Oc2ccc3c(OC)c4ccoc4nc3c2OC)cc(OC)c1OC	.	3.4%	.	0.5%	.
COCCCNCCCOc1ccc(Cl)cc1C(C)(C)C	-89.2*	?	?	?	?
COC(=O)c1ccccc1NC(=S)NC(=O)c1ccc2c(c1)OCO2	-5.7	?	6.7%	4.2%	?
O=C(Nc1nc2ccccc2n1CCN1CCCCC1)c1ccc(Cl)cc1	.	?	.	-42.8%	.
Cc1cc(C)n2c(SCC(=O)Nc3ccccc3C#N)nnc2n1	40.8	.	-16.2%	.	-0.5%
C/C=C/Cn1c(N2CCCCCC2)nc2c1c(=O)[nH]c(=O)n2C	-14.9	-4.9%	-1.3%	1.2%[10 µM]	8.2%
COc1ccc(C2CC(c3ccc(Cl)cc3)=NN2C(=O)c2cccc([N+](=O)[O-])c2)cc1 (configuration not stated)	?	-2.5%	-0.9%	10.6%	-4.5%
CC(C)(C)NC(=O)COC(=O)c1snc(C(=O)NC2CCCCC2)c1N	?	5.62µM*	-2.0%	-37.0%	4.6%
Cc1ccc(OC(C)C(=O)Nc2ccncc2)cc1 (configuration not stated)	-0.4	17.8µM*	-1.2%	?	0.0%
